From PubChem BioAssay come the findings set out here.

Each structure is given as a SMILES string. Activity calls are given as the source filed them.

Test [1] in a line: small molecules captured by biotinylated probe aFSTL3 – biochemical, small-molecule microarray, fluorescence 635/667, stem cell growth factor project, primary screen (AID 1064).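 Further: measures binding of the biotinylated anti-FSTL3 antibody to printed compounds.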 The settings on record: higher = more signal.
Test [2] in a line: binders from COS7 lysate, DM2A8 probe, primary screen, torsin A project, cell lysate, small-molecule microarray, fluorescence 635/667 (AID 1065). The settings on record: higher = more signal, COS7 lysate expressing mutant human TOR1A.
Test [3] is described as follows: small molecules captured by biotinylated probe aFGF2 – biochemical, small-molecule microarray, fluorescence 635/667, stem cell growth factor project, primary screen (AID 1067).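 Further: measures binding of biotinylated aFGF2 protein to printed compounds on slides; z-score merges feature fluorescence and signal-to-noise across triplicate slides.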 The settings on record: higher = more signal.
Test [4] can be described thus: small molecules captured by biotinylated probe aFGF10 – biochemical, small-molecule microarray, fluorescence 635/667, stem cell growth factor project, primary screen (AID 1071).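 Further: score merges 667 nm spot intensity and signal to noise from triplicate slides.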 The settings on record: higher = more signal.
The target of test [5] is Neurogenic locus notch homolog protein 2 (Homo sapiens) (UniProt Q04721). In words: small molecules binding Notch2 protein – biochemical, small-molecule microarray, 635 nm fluorescence, stem cell growth factors, primary screen (AID 1073). The settings on record: higher = more signal.
Test [6] has as its target Pro-neuregulin-1, membrane-bound isoform (Homo sapiens) (UniProt Q02297). The test can be described thus: small molecules binding neuregulin-1 protein – biochemical, small-molecule microarray, fluorescence 635/667, psychiatric disease protein project, primary screen (AID 1075).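 Further: score combines 667 nm spot fluorescence with signal to noise.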 To be noted: NRG1 binding, 635 nm fluorescence, higher = more signal.
The subject of test [7] is Neuregulin-1 EGF-like domain. In words: small molecules binding NRG1 EGF domain – biochemical, small-molecule microarray, 635 nm fluorescence, primary screen (AID 1081).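 Further: binding of the protein to compounds printed on small-molecule microarray slides.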 To be noted: higher = more signal.
Test [8] can be described thus: FRG1 expression reporter modulators in myotubes – cell-based, C2C12 myotubes, firefly/Renilla luciferase, luminescence, FRG1 inhibition for FSHD, primary screen (AID 1084). To be noted: FRG1 promoter luciferase, higher = more signal, called active from +8 up or from −8 down.
Test [9] is described as follows: small molecules captured by biotinylated probe aFST – biochemical, small-molecule microarray, fluorescence 635/667, stem cell growth factor project, primary screen (AID 1086).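 Further: score merges 667 nm fluorescence with signal-to-noise of each printed compound spot.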 To be noted: higher = more signal.
A short description of test [10]: binders of probe aHhip on microarray, primary screen, stem cell growth factor project, biochemical, small-molecule microarray, fluorescence 635/667 (AID 1087).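 Further: score merges spot fluorescence at 667nm with spot signal to noise ratio.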 The settings on record: higher = more signal.
For test [11], the system named is PRMT1 (protein arginine N-methyltransferase 1). The test can be described thus: small molecules binding arginine methyltransferase PRMT1 – biochemical, small-molecule microarray, 635 nm fluorescence, primary screen (AID 1088).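 Further: binding of Prmt1 protein to compounds spotted on small-molecule microarray slides.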 To be noted: higher = more signal.
The nature of test [12]: growth effects on S. cerevisiae YJM789 – YJM789 clinical isolate, OD600, 24 h, basal, primary screen (AID 1089).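 Further: growth of clinical yeast isolate S. cerevisiae YJM 789 seeded 1000 cells per well; test concentration not given here.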 The settings on record: higher = more signal, called active from +8 up or from −8 down.
The nature of test [13]: S. pombe growth modifiers, basal conditions – strain 972, OD600, 24 h, no modulator, primary screen (AID 1090).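 Further: basal condition with compound alone and no growth modifier present; test concentration not given here.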 The settings on record: S. pombe 972 growth, higher = more signal, called active from +8 up or from −8 down.
A short description of test [14]: budding yeast growth modifiers under rapamycin – strain BY4716, OD600, 96 h, primary screen (AID 1091). Further: test concentration not given here. To be noted: S. cerevisiae BY4716 + rapamycin, higher = more signal, called active from +8 up or from −8 down.
In test [15] the target is Torsin-1A-interacting protein 2 (Homo sapiens) (UniProt Q8NFQ8). In words: small molecules binding lysate-expressed LULL1 – cell lysate, human LULL1 lysate, 635/667 nm fluorescence, primary screen (AID 1092).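 Further: probe is lysate of COS7 cells overexpressing human LULL1; score merges per-feature 667 nm fluorescence with signal-to-noise.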 The settings on record: small-molecule microarray, hLULL1 lysate binding, 635 nm fluorescence; higher = more signal.
Torsin-1A-interacting protein 2 (Homo sapiens), sequence (Q8NFQ8 whole entry, looked up): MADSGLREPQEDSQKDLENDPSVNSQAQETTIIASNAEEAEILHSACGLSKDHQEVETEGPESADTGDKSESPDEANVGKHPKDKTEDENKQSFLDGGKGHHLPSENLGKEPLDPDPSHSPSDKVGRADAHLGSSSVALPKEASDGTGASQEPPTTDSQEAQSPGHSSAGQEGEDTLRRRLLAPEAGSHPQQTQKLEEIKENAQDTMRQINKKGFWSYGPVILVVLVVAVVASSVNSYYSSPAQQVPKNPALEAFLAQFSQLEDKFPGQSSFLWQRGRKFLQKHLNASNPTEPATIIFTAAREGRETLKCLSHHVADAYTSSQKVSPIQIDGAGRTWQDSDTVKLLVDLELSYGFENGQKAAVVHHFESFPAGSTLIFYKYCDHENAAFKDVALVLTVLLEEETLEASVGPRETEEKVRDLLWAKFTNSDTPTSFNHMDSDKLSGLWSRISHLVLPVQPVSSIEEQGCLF
Test [16] is described as follows: optical density change of DRC41 E. coli – strain DRC41, OD650, 24 h, E. coli filamentation project, primary screen (AID 1093).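 Further: MC1000 strain lacking acrAB efflux and sulA so SOS filamentation is blocked; test concentration not given here.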 To be noted: E. coli DRC41 growth, higher = more signal, called active from +8 up or from −8 down.
Test [17] in a line: probe aLefty2 binding to arrayed compounds – biochemical, biotinylated probe, 635/667 nm fluorescence, primary screen (AID 1094).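 Further: score merges spot fluorescence near 667 nm with spot signal-to-noise ratio.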 The settings on record: small-molecule microarray, higher = more signal.
Test [18] concerns Noggin (protein binding on small-molecule microarray). In words: small molecules binding Noggin protein – biochemical, 635/667 nm fluorescence, primary screen (AID 1095).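 Further: score merges 667 nm feature fluorescence with signal to noise over triplicate slides.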 To be noted: 635 nm fluorescence, higher = more signal.
For test [19], the target named is Neurogenic locus notch homolog protein 3 (Homo sapiens) (UniProt Q9UM47). In words: small molecules binding NOTCH3 protein – biochemical, 635/667 nm fluorescence, primary screen (AID 1096). The settings on record: small-molecule microarray, 635 nm fluorescence, higher = more signal.
Neurogenic locus notch homolog protein 3 (Homo sapiens), sequence (Q9UM47 whole entry, looked up): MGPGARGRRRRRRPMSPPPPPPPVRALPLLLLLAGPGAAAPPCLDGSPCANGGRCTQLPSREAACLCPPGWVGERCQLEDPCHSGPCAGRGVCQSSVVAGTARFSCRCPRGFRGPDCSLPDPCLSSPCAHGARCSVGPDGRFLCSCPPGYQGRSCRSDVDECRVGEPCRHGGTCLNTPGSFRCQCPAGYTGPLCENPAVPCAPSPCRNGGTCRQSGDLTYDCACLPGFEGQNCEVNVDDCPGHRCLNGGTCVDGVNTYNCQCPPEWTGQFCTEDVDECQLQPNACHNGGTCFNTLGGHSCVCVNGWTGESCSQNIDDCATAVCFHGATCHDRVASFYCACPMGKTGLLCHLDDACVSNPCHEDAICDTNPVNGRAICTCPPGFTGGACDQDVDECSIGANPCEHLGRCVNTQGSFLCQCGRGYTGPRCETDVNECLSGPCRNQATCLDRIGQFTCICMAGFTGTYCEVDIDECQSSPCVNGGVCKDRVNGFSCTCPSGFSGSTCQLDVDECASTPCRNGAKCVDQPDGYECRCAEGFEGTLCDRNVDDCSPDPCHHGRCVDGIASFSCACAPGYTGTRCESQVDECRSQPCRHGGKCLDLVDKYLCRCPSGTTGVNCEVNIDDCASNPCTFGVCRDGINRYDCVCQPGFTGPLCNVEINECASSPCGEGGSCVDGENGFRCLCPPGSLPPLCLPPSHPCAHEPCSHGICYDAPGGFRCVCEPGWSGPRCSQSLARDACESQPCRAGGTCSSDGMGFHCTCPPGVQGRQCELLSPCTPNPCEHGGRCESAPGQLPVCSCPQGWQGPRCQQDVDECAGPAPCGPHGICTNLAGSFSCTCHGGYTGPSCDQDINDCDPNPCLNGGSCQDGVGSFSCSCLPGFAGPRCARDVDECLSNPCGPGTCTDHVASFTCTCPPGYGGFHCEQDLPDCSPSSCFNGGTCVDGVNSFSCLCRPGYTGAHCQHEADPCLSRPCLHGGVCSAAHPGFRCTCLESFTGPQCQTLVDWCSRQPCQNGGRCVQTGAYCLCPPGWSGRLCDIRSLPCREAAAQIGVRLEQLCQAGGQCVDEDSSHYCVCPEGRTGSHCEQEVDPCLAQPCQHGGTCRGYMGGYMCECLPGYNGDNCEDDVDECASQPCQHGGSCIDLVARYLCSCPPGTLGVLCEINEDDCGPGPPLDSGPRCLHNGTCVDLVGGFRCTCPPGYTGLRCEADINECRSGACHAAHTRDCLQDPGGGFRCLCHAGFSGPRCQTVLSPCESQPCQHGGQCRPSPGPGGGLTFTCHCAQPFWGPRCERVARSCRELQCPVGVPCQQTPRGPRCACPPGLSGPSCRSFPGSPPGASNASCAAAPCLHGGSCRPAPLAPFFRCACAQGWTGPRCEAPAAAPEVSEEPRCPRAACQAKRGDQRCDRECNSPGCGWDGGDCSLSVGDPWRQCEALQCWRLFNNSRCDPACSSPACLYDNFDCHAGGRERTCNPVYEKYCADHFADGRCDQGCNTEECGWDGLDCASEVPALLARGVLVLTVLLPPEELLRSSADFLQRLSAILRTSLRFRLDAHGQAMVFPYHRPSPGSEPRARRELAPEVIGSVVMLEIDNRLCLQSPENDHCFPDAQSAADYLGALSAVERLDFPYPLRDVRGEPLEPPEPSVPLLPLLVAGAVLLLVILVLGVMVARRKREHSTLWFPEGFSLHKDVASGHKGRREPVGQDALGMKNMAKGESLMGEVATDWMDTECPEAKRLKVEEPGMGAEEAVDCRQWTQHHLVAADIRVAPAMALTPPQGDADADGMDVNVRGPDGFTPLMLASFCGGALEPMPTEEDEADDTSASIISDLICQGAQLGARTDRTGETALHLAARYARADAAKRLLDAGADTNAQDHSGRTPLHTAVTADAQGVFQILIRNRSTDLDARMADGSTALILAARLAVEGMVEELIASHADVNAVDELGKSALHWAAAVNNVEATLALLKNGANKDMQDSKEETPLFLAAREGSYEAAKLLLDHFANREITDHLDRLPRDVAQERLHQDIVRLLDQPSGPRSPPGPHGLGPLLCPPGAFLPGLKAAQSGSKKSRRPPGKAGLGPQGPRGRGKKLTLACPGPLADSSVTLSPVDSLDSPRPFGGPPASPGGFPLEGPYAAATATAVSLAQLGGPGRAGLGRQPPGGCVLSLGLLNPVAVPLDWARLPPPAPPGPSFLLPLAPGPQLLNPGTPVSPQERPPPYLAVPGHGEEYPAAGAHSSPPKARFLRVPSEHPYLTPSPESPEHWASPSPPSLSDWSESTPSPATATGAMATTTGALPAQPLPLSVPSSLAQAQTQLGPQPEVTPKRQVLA
The nature of test [20]: probe aEGFR binding to arrayed compounds – biochemical, biotinylated probe, 635/667 nm fluorescence, primary screen (AID 1097).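 Further: probe is a biotinylated anti-EGFR antibody binding compounds printed on slides; score combines fluorescence near 667 nm and signal to noise of each spot.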 The settings on record: small-molecule microarray, higher = more signal.

Pro-neuregulin-1, membrane-bound isoform (Homo sapiens), sequence (Q02297 whole entry, looked up, the tested form may be a part, canonical isoform): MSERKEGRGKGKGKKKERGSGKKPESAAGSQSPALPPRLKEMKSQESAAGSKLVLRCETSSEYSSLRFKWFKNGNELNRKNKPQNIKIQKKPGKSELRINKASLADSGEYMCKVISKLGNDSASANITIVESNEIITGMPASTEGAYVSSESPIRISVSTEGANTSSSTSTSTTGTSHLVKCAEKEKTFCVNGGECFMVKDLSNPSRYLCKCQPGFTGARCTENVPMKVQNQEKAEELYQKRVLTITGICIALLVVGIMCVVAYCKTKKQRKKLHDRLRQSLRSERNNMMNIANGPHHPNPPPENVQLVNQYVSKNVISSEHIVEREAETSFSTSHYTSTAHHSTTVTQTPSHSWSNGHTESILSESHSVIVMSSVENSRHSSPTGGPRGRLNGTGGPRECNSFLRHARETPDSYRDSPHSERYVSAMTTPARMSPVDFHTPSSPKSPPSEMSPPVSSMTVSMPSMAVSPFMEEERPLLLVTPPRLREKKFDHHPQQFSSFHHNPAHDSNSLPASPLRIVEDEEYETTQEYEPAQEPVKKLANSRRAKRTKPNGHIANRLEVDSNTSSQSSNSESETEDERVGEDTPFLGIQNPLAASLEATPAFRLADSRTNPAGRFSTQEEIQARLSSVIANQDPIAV

Take `CCOC(=O)C1=CC[C@@H](c2ccccc2)N(S(=O)(=O)c2ccc(C)cc2)[C@H]1C(=O)OCC`: the composite z-score in test [1] is 0.138; in [2] it was -0.0127; in [3] it was 0.338; in test [4], 0.641; in test [5] it was 1.25; in test [6] it was -0.196. The composite z-score was 1.03 in test [7]; 0.603 in [9]; -0.108 in [10]; 0.334 in [11]; 1.14 in [15]; 0.415 in [17]. Besides, the composite z-score came out at 0.0818 in [18], 0.0539 in test [19] and 0.202 in [20]. For the same compound, the z-score in test [8] was -2.4 (inactive); in test [12], 0.19 (inactive); in test [13], 0.572 (inactive); in [14], 1.94 (inactive); in [16], 0.157 (inactive).
As to `CC(C)C(=C=CC[C@H](O)c1ccccc1OCCO)C[C@H](O)c1ccccn1`, the composite z-score was -0.102 in [1]; 1.51 in test [2]; -0.125 in [3]; 0.486 in test [4]; 0.695 in test [5]; 1.66 in test [6]. In addition, the composite z-score in test [7] was 1.36; in [9], 0.164; in [10], -0.201; in test [11], 0.813; in [15] it was 2.27; in test [17], 0.0374. The figures for the composite z-score in [18], in test [19] and in [20] were 0.247, 0.719 and 0.151, respectively. Moreover, the z-score in test [8] is -1.68 (inactive); in test [12], 0.241 (inactive); in [13] it was -0.709 (inactive); in test [14], -0.365 (inactive); in test [16], 0.662 (inactive).
With `CC(C)C(O)C1C=CC2C(=O)N(c3ccccc3)C(=O)C2N1Nc1ccc(C#N)cc1` (stereo not given), the composite z-score is 0.946 in test [1]; 0.303 in [2]; 0.238 in [3]; 1.07 in test [4]; 1.7 in test [5]; 1.72 in test [6]. Besides, the composite z-score in [7] was 1.23; in test [9] it was 1.49; in test [10] it was -0.168; in test [11] it was 1.04; in test [15] it was 3.17; in test [17] it was 0.576. The results for the composite z-score in test [18], in test [19] and in [20] were -0.388, 0.903 and 0.154, respectively. Also, the z-score was 0.596 (inactive) in [8]; -0.108 (inactive) in [12]; 0.349 (inactive) in test [13]; 1.39 (inactive) in test [14]; -0.364 (inactive) in test [16].
As for `COc1ccc(NN2C(C(O)c3ccc(OC)c(OCc4ccccc4)c3)C=CC3C(=O)N(C4CCCCC4)C(=O)C32)cc1` (stereo not given), the composite z-score in test [1] is 0.243; in [2], -0.116; in test [3], 0.136; in test [4], 0.395; in [5], 1.56; in [6] it was 1.4. The composite z-score in test [7] came out at 0.936; in test [9], 0.857; in test [10], 0.0749; in test [11], 1.3; in [15], 3.24; in test [17], 0.0225. The composite z-score in test [18] was 0.181; in test [19], 1.05; in [20], -0.0688. For the same compound, the z-score in test [8] is 0.0498 (inactive); in test [12] it was -0.352 (inactive); in [13] it was 0.225 (inactive); in test [14], -0.724 (inactive); in test [16], 0.644 (inactive).
Take `CN1C(=O)C2C(C1=O)C1C=C(CCCO)C2C(c2cccs2)N1C` (stereo not given): the composite z-score was -0.855 in test [1]; 1.65 in [2]; -0.2 in test [3]; 0.524 in test [4]; -0.508 in test [5]; 0.822 in test [6]. In addition, the composite z-score in test [7] was 1.19; in test [9] it was -0.225; in test [10] it was -0.579; in [11] it was -0.214; in test [15], 2.69; in test [17] it was -0.384. Besides, the figures for the composite z-score in test [18], in test [19] and in test [20] were -0.4, -0.553 and -0.385, respectively. Besides, the z-score was 0.22 (inactive) in test [8]; -0.68 (inactive) in [12]; -0.149 (inactive) in test [13]; -0.113 (inactive) in test [14]; 0.729 (inactive) in [16].
As for `CC(C)OC(=O)CC(=O)CC(O)c1ccc(C#N)cc1` (stereo not given), the composite z-score in test [1] was 0.401; in test [2] it was 0.435; in [3] it was 0.0798; in [4], 0.356; in [5] it was 1.29; in test [6] it was 0.366. In addition, the composite z-score in [7] was 0.552; in test [9] it was 0.712; in test [10], 0.0722; in test [11], 0.269; in [15], 1.85; in [17], 0.403. Moreover, the composite z-score in test [18] is -0.263; in test [19], 0.14; in [20], 0.0541. Moreover, the z-score in [8] was -0.711 (inactive); in test [12], -2.05 (inactive); in test [13] it was 0.331 (inactive); in test [14], -0.602 (inactive); in test [16], 0.0935 (inactive).
As to `C=CC[C@@]1(C(=O)N2CCOCC2)N=C(c2ccc(OCCCO)cc2)O[C@@H]1c1ccccc1N=[N+]=[N-]`, the composite z-score was 0.529 in test [1]; 0.985 in [2]; -0.0073 in test [3]; 0.853 in [4]; 1.53 in test [5]; 1.44 in test [6]. Further, the composite z-score in [7] is 1.19; in test [9] it was 0.993; in [10], 0.21; in [11], 1.54; in test [15], 3.41; in test [17], 0.362. For the same compound, the composite z-score in test [18] is 0.998; in test [19] it was 1.13; in [20], 0.353. Also, the z-score is -0.469 (inactive) in test [8]; -1.27 (inactive) in test [12]; -1.02 (inactive) in [13]; 0.811 (inactive) in test [14]; 0.639 (inactive) in test [16].
Consider `COCC(=C=CC[C@@H](O)c1ccc(CO)o1)CCO`, for which the composite z-score is -0.403 in test [1]; -0.196 in test [2]; -0.188 in test [3]; 0.502 in [4]; -0.235 in test [5]; 0.178 in test [6]. In addition, the composite z-score in test [7] was -0.149; in [9], -0.0032; in [10] it was 0.011; in test [11] it was 0.737; in [15], -0.816; in test [17], -0.256. Moreover, the composite z-score was 1.33 in test [18], 0.735 in test [19] and -0.0943 in [20]. In addition, the z-score was -1.71 (inactive) in test [8]; -3.24 (inactive) in [12]; -2.34 (inactive) in [13]; -2.27 (inactive) in [14]; 1.6 (inactive) in test [16].
Take `O=C1c2ccccc2[C@@]2(Cc3ccccc3N(Cc3ccccc3)C2=O)[C@H](c2ccc(CO)cc2)N1C1CCCCC1`: the composite z-score in test [1] is -0.382; in test [2], -0.832; in test [3] it was -0.152; in test [4], -0.0341; in test [5] it was -0.203; in test [6] it was 0.662. In addition, the composite z-score is 1.37 in test [7]; -0.244 in test [9]; -0.201 in test [10]; 1.21 in test [11]; 0.525 in [15]; -0.239 in test [17]. Moreover, the composite z-score in [18] is 0.61; in [19], 0.269; in test [20] it was -0.2. The z-score is -0.0414 (inactive) in test [8]; -0.676 (inactive) in test [12]; 1.1 (inactive) in test [13]; -0.619 (inactive) in test [14]; -0.0011 (inactive) in test [16].
Regarding `C=C(CCCC)C(=O)CC[C@H](OC(=O)c1cccnc1)c1cccc(OCCO)c1`, the composite z-score in [1] was 0.17; in [2] it was -0.218; in test [3] it was -0.157; in test [4], 0.387; in [5] it was -0.818; in test [6], 0.941. The composite z-score in test [7] is 0.762; in [9] it was 0.0945; in test [10], -0.236; in test [11], 1.3; in [15] it was 1; in test [17] it was -0.141. Besides, the results for the composite z-score in [18], in [19] and in test [20] were 0.257, -0.139 and -0.0818, respectively. In addition, the z-score was -0.594 (inactive) in test [8]; 1.61 (inactive) in [12]; -0.86 (inactive) in test [13]; 1.13 (inactive) in test [14]; 0.241 (inactive) in test [16].
